# Experimental data reported in the supplement of paper PMC10849652.
# Of roughly 7,900 targets only a part is listed; those with a hit were picked by preference. About 0.6% of all pairs of compound and target were hits.
# Tests used:
# Assay in all cases: log2 fold change, soluble protein after heating vs DMSO (PISA); higher = thermal stabilisation; K562 cells, 10 uM, 30 min; active = over 0.2 and 3.5 SD of the protein, either way, in both replicates (recomputed)
# [1] = compound: CC[C@@H]1C(=O)N(C)c2cnc(Nc3ccc(C(=O)NC4CCN(C)CC4)cc3OC)nc2N1C1CCCC1
# Summary of the method: (§1)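 For each measurement, 10 μM compound was applied for 30 min to K562 cells at 2×10^6 cells/mL. Aliquots were heated for 3 min across 48°C-58°C, pooled, and extracted in PBS with 0.5% NP-40 at 4°C; the supernatant after 21,000xg for 90 min was soluble protein. This was quantified by TMTpro 16plex LC-MS/MS with channel sums equalised, and thermal stability was reported relative to control samples from duplicates, on a log2 fold-change scale.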
# volasertib = compound: CC[C@@H]1C(=O)N(C)c2cnc(Nc3ccc(C(=O)N[C@H]4CC[C@H](N5CCN(CC6CC6)CC5)CC4)cc3OC)nc2N1C(C)C [volasertib]
# Summary of the method: as §1
# [2] = compound: CC[C@H](C)N1C=C(C2=C(C=C(C=C21)C3=CN=C(C=C3)N4CCNCC4)C(=O)NCC5=C(C=C(NC5=O)C)C)C
# Summary of the method: as §1
# epoxomicin = compound: CC[C@H](C)[C@@H](C(=O)N[C@@H]([C@@H](C)O)C(=O)N[C@@H](CC(C)C)C(=O)[C@]1(CO1)C)NC(=O)[C@H]([C@@H](C)CC)N(C)C(=O)C [epoxomicin]
# Summary of the method: as §1
# [3] = compound: CCn1c(C(=O)N(C2CC2)C2CC2)cc2c3c(ncn3C)c(Nc3cc(C)n(C)n3)nc21
# Summary of the method: as §1
# [4] = compound: CCn1cc(-c2ccnc3[nH]c(-c4cccc(CN(C)C)c4)cc23)c(-c2ccc(NC(=O)N(C)C)cc2)n1
# Summary of the method: as §1
# [5] = compound: CN(C)CC(=O)Nc1ccc2[nH]c(=O)c3ccccc3c2c1
# Summary of the method: as §1
# rosiglitazone = compound: CN(CCOC1=CC=C(C=C1)C[C@H]2C(=O)NC(=O)S2)C3=CC=CC=N3 (racemic) [rosiglitazone]
# Summary of the method: as §1
# [6] = compound: CN1C2=C(C3=C1C(=O)N(N=C3)CC4=CC(=CC=C4)N)SC(=C2)S(=O)C
# Summary of the method: as §1
# [7] = compound: CN1CCC(CNc2ccc3ncc(-c4cccc(OC(F)(F)F)c4)n3n2)CC1
# Summary of the method: as §1
# UniProt P35610, sequence (P35610 whole entry, looked up): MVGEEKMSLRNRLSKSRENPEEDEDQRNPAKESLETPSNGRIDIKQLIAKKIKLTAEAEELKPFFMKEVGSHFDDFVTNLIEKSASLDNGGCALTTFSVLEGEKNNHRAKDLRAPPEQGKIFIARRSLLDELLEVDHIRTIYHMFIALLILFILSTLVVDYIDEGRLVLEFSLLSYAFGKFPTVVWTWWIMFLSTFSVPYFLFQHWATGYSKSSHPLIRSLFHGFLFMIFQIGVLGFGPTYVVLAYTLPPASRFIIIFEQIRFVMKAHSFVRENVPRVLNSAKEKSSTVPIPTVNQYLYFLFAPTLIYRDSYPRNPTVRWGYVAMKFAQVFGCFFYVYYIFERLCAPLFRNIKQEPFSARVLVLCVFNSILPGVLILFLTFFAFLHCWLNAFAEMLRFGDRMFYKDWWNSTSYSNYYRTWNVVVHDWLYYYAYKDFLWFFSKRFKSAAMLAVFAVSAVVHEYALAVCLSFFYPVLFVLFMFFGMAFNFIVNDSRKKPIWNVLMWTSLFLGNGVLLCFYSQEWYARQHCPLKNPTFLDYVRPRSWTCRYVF
# UniProt P27105, sequence (P27105 whole entry, looked up): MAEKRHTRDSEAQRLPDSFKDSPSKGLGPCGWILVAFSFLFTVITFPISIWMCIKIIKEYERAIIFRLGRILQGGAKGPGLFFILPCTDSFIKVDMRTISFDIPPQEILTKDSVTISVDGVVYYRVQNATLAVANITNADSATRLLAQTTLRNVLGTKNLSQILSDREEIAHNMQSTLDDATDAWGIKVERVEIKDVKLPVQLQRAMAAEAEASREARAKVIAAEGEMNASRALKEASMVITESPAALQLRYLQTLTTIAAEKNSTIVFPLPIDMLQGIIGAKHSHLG
# UniProt A6NHR9, sequence (A6NHR9 whole entry, looked up): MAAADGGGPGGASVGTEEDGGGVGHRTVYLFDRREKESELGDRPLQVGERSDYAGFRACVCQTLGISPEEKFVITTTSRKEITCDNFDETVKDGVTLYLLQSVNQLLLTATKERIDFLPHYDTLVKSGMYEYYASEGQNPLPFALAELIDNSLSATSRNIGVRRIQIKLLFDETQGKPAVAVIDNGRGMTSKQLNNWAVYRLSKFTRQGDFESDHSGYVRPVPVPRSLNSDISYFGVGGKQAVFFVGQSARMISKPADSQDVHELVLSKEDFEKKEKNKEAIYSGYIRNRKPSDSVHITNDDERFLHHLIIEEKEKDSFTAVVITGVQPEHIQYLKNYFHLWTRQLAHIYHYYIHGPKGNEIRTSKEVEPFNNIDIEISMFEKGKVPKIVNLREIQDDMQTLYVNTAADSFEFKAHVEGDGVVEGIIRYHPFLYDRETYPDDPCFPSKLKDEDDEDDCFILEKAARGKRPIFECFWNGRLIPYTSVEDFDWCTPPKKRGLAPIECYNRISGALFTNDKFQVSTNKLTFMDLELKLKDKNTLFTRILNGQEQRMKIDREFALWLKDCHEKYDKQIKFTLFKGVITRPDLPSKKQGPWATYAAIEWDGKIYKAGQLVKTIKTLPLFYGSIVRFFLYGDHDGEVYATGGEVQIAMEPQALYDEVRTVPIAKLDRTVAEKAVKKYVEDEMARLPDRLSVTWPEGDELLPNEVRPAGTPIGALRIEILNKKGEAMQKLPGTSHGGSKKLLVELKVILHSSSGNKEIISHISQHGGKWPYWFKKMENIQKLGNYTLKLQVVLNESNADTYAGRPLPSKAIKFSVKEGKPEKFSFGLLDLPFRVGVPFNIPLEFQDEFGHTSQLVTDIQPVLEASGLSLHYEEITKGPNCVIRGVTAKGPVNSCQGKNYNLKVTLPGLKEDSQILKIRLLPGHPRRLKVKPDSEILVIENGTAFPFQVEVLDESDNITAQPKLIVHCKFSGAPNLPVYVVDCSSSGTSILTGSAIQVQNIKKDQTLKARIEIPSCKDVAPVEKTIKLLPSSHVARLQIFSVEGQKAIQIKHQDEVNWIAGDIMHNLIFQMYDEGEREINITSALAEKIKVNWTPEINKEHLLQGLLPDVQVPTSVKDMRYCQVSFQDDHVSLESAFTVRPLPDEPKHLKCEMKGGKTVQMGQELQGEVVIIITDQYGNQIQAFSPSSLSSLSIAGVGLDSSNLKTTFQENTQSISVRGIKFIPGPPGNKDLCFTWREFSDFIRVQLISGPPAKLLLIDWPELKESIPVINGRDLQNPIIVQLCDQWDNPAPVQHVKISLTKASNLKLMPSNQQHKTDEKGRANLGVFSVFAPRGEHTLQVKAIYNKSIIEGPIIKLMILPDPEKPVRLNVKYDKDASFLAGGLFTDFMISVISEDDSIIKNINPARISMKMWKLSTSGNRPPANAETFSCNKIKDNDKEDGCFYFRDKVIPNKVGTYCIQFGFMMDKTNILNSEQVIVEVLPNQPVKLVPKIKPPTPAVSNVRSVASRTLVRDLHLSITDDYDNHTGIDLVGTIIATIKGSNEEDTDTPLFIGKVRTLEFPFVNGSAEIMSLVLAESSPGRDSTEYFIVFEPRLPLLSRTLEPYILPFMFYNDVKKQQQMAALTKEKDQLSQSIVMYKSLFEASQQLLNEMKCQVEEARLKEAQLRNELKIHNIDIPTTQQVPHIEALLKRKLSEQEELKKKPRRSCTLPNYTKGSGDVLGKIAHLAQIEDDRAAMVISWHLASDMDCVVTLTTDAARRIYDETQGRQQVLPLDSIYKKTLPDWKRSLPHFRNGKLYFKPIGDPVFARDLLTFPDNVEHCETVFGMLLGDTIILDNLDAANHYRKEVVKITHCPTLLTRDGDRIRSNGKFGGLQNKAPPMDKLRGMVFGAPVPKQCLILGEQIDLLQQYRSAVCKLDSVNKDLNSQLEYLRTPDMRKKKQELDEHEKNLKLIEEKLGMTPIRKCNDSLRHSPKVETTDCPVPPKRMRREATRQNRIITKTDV
# UniProt Q15208, sequence (Q15208 whole entry, looked up): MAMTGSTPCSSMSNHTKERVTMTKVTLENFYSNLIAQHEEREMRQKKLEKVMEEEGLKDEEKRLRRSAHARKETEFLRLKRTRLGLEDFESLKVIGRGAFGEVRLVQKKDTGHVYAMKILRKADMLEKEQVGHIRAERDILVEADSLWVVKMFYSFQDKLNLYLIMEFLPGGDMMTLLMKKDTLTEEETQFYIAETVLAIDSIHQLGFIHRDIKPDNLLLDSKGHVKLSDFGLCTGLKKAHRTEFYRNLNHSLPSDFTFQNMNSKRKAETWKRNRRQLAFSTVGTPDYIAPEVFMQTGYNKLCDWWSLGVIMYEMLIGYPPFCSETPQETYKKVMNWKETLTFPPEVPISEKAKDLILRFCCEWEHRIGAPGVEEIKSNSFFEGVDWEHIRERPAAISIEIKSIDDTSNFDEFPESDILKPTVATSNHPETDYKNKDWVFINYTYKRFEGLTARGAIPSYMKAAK
# UniProt Q9BVV7, sequence (Q9BVV7 whole entry, looked up): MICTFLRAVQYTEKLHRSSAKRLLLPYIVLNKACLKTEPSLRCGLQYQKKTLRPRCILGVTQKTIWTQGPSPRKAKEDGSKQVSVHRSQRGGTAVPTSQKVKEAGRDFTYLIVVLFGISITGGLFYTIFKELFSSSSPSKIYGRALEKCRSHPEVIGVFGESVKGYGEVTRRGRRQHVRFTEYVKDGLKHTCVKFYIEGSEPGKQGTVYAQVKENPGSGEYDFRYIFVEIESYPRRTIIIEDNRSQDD
# UniProt Q86UE8, sequence (Q86UE8 whole entry, looked up): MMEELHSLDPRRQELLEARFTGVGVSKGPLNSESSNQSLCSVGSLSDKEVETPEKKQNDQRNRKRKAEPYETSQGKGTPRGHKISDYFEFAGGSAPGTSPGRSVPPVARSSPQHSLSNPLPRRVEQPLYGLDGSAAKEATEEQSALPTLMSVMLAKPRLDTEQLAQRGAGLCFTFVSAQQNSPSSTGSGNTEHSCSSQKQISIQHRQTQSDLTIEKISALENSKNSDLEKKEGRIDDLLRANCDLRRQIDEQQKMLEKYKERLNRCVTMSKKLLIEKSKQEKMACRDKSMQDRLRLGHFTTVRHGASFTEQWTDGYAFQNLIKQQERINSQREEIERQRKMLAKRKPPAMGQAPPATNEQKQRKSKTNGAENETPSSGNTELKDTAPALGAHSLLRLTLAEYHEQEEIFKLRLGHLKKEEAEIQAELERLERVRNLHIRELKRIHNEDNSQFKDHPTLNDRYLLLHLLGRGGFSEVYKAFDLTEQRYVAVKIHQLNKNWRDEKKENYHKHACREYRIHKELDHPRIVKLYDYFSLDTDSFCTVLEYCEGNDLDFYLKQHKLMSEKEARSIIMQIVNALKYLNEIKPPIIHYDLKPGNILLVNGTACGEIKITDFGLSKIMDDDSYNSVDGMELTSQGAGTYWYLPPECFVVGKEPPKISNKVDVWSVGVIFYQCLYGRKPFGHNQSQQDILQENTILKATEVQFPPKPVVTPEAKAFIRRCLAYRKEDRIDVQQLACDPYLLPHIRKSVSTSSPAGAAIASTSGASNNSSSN
# UniProt O00506, sequence (O00506 whole entry, looked up): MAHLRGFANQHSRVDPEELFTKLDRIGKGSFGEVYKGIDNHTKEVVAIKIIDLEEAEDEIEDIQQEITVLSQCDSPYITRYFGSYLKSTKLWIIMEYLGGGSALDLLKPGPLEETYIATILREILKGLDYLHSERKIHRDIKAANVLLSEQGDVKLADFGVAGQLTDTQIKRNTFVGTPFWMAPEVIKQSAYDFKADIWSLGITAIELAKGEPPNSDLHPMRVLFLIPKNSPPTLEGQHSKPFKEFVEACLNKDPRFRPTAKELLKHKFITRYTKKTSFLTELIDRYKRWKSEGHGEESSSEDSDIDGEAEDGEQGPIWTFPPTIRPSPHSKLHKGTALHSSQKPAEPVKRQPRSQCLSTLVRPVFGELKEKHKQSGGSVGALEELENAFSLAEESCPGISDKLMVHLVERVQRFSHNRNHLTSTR
# UniProt O95772, sequence (O95772 whole entry, looked up): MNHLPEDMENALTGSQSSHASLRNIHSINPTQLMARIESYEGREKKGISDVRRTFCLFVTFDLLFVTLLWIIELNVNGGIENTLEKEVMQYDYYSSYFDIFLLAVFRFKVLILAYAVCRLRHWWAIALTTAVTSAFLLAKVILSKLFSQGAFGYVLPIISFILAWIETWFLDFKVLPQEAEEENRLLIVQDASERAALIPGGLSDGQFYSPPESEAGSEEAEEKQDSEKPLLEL
Target,log2 fold change [1],log2 fold change (volasertib),log2 fold change [2],log2 fold change (epoxomicin),log2 fold change [3],log2 fold change [4],log2 fold change [5],log2 fold change (rosiglitazone),log2 fold change [6],log2 fold change [7]
SLC7A6 (UniProt Q92536),0.048 (inactive),0.042 (inactive),-0.099 (inactive),0.211 (inactive),0.014 (inactive),-0.018 (inactive),0.04 (inactive),0.023 (inactive),-0.036 (inactive),0.122 (inactive)
SPCS2 (UniProt Q15005),0.018 (inactive),-0.006 (inactive),0.02 (inactive),0.091 (inactive),-0.067 (inactive),-0.009 (inactive),0.038 (inactive),0.029 (inactive),-0.078 (inactive),0.005 (inactive)
STARD3NL (UniProt O95772),0.037 (inactive),-0.022 (inactive),-0.036 (inactive),-0.085 (inactive),0.007 (inactive),-0.014 (inactive),-0.068 (inactive),0.014 (inactive),-0.058 (inactive),-0.371 (active)
STK25 (UniProt O00506),-0.031 (inactive),-0.107 (inactive),0.024 (inactive),0.033 (inactive),-0.041 (inactive),-0.008 (inactive),-0.024 (inactive),0.077 (inactive),0.017 (inactive),-0.216 (inactive)
SLC27A4 (UniProt Q6P1M0),-0.048 (inactive),-0.473 (active),0.03 (inactive),-0.064 (inactive),-0.014 (inactive),-0.036 (inactive),0.04 (inactive),0.066 (inactive),-0.051 (inactive),-0.158 (inactive)
SLC38A9 (UniProt Q8NBW4),-0.013 (inactive),-0.003 (inactive),-0.022 (inactive),-0.02 (inactive),0.007 (inactive),0.055 (inactive),-0.039 (inactive),0.003 (inactive),0.029 (inactive),-0.197 (inactive)
STK38 (UniProt Q15208),-0.107 (inactive),-0.363 (active),0.106 (inactive),0.035 (inactive),0 (inactive),0.003 (inactive),0.059 (inactive),0.05 (inactive),-0.005 (inactive),-0.068 (inactive)
SSR4 (UniProt P51571),0.004 (inactive),-0.01 (inactive),-0.004 (inactive),0.029 (inactive),0.06 (inactive),0.002 (inactive),-0.022 (inactive),0.015 (inactive),-0.028 (inactive),0.045 (inactive)
TIMM21 (UniProt Q9BVV7),-0.133 (inactive),-0.286 (active),0.034 (inactive),-0.041 (inactive),0.029 (inactive),-0.028 (inactive),-0.025 (inactive),0.05 (inactive),-0.044 (inactive),-0.227 (inactive)
SPR (UniProt P35270),0.02 (inactive),0.165 (inactive),0.013 (inactive),-0.054 (inactive),0.412 (active),0.073 (inactive),0.153 (inactive),0.008 (inactive),-0.184 (inactive),0.012 (inactive)
SSB (UniProt P05455),-0.154 (inactive),-0.131 (inactive),0.083 (inactive),-0.011 (inactive),0.015 (inactive),0.04 (inactive),-0.012 (inactive),0.044 (inactive),-0.001 (inactive),-0.194 (inactive)
STAT5A (UniProt P42229),-0.225 (inactive),-0.633 (active),0.121 (inactive),0.072 (inactive),-0.072 (inactive),0.041 (inactive),0.074 (inactive),0.056 (inactive),-0.005 (inactive),-0.109 (inactive)
SOAT1 (UniProt P35610),-0.017 (inactive),0.053 (inactive),-0.094 (inactive),0.029 (inactive),0.009 (inactive),0.013 (inactive),-0.04 (inactive),-0.016 (inactive),-0.051 (inactive),-0.09 (inactive)
TFR2 (UniProt Q9UP52),-0.483 (active),-0.382 (active),-0.045 (inactive),0.01 (inactive),0.037 (inactive),0.038 (inactive),-0.035 (inactive),-0.007 (inactive),-0.003 (inactive),-0.22 (inactive)
SLC30A7 (UniProt Q8NEW0),0.016 (inactive),-0.074 (inactive),-0.041 (inactive),-0.034 (inactive),-0.007 (inactive),0.032 (inactive),0.014 (inactive),0.053 (inactive),-0.05 (inactive),0.091 (inactive)
TLK2 isoform 2 (UniProt Q86UE8),-0.015 (inactive),-0.112 (inactive),0.029 (inactive),-0.01 (inactive),0.057 (inactive),-0.024 (inactive),-0.012 (inactive),0.014 (inactive),-0.039 (inactive),-0.054 (inactive)
SMCHD1 (UniProt A6NHR9),0.009 (inactive),-0.326 (inactive),0.098 (inactive),-0.189 (inactive),-0.015 (inactive),-0.085 (inactive),0.032 (inactive),-0.118 (inactive),-0.023 (inactive),-0.144 (inactive)
TELO2 (UniProt Q9Y4R8),-0.083 (inactive),-0.359 (active),-0.017 (inactive),-0.093 (inactive),-0.031 (inactive),0.005 (inactive),0.123 (inactive),0.036 (inactive),0.154 (inactive),-0.052 (inactive)
TBCD (UniProt Q9BTW9),-0.061 (inactive),-0.315 (active),0.074 (inactive),-0.012 (inactive),0.028 (inactive),-0.002 (inactive),0.033 (inactive),0.016 (inactive),-0.044 (inactive),-0.094 (inactive)
SRRM2 (UniProt Q9UQ35),-0.025 (inactive),0.009 (inactive),0.046 (inactive),-0.071 (inactive),-0.016 (inactive),-0.072 (inactive),0.053 (inactive),0.046 (inactive),0.062 (inactive),-0.222 (inactive)
SRPRB (UniProt Q9Y5M8),-0.141 (inactive),-0.048 (inactive),0.031 (inactive),0.1 (inactive),-0.046 (inactive),-0.134 (inactive),0.042 (inactive),0.002 (inactive),-0.05 (inactive),0.051 (inactive)
SMAD9 (UniProt O15198),0.059 (inactive),-0.417 (active),-0.137 (inactive),0.026 (inactive),-0.006 (inactive),0.035 (inactive),0.043 (inactive),0.13 (inactive),-0.087 (inactive),-0.261 (inactive)
STK39 (UniProt Q9UEW8),-0.062 (inactive),-0.139 (inactive),0.023 (inactive),0.054 (inactive),-0.055 (inactive),-0.036 (inactive),-0.011 (inactive),0.049 (inactive),0.005 (inactive),-0.25 (active)
SLC27A2 (UniProt O14975),-0.094 (inactive),-0.408 (active),0 (inactive),-0.05 (inactive),0.277 (active),-0.064 (inactive),0.016 (inactive),-0.032 (inactive),-0.092 (inactive),0.313 (active)
TIMM29 (UniProt Q9BSF4),0.044 (inactive),-0.071 (inactive),0.019 (inactive),-0.013 (inactive),0.027 (inactive),-0.035 (inactive),0 (inactive),-0.016 (inactive),-0.103 (inactive),0.062 (inactive)
SSR3 isoform 2 (UniProt Q9UNL2),0.05 (inactive),0.059 (inactive),-0.075 (inactive),-0.054 (inactive),0.062 (inactive),-0.069 (inactive),0.087 (inactive),-0.002 (inactive),0.056 (inactive),0.195 (inactive)
STOM (UniProt P27105),0.087 (inactive),0.096 (inactive),-0.08 (inactive),-0.006 (inactive),0.009 (inactive),-0.164 (inactive),-0.057 (inactive),-0.065 (inactive),0.085 (inactive),0.317 (active)
